Records with an inconclusive call do not appear. Entries that show only a call come without a potency. Some compounds were tested as several samples or in several runs, with calls that do not always agree. Active and inactive are the calls of the source. Unless noted, calls come from the whole dose curve; as a rule, active = well fitted curve in the direction sought with a large enough effect in the repeat runs; inconclusive = weak or mixed curves; inactive = no such curve, though single readings can be large; an effect the other way counts as inactive or inconclusive.
Columns and labels:
[1] = qHTS assay to identify small molecule antagonists of the vitamin D receptor (VDR) signaling pathway - cell viability counter screen (AID 743225); note: nearly all actives have a fitted effect of over 50% in size
Procedure, shortened: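 Cells (VDR-UAS-bla HEK 293T) are plated, rested 4 h at 37C, dosed with compound and 3 nM final 1-alpha,25-dihydroxy vitamin D3, and incubated 16 h. Viability is taken from CellTiter-Glo luminescence in the reporter wells.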

[2] = qHTS assay to identify small molecule agonists of the NFkB signaling pathway - cell viability counter screen (AID 1159515; calls by dose curve; note: nearly all actives have a fitted effect of over 55% in size)
Procedure, shortened: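 NFkB-bla ME-180 cells, 2,000/well, were plated overnight at 37 C, 5% CO2, then exposed to compounds in DMSO for 5 hr. After the bla FRET read, CellTiter-Glo was added to the same wells; luminescence was read after 30 min at room temperature.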

[3] = qHTS assay to identify small molecule agonists of the endoplasmic reticulum stress response signaling pathway - cell viability counter screen (AID 1159517; calls by dose curve; note: nearly all actives have a fitted effect of over 50% in size)
Procedure, shortened: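 ESRE-bla HeLa cells, 1,500 per well, seeded overnight then treated with compounds for 5 hr at 37 C. After the beta-lactamase read, viability in the same wells is measured by CellTiter-Glo luminescence after 30 min at room temperature.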

[4] = qHTS assay to identify small molecule antagonists of the retinoid-related orphan receptor gamma (ROR-gamma) signaling pathway - cell viability counter screen (AID 1159520); note: nearly all actives have a fitted effect of over 50% in size
Procedure, shortened: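 Tet-on ROR gamma CHO cells were given compounds for 2 hr, then doxycycline hyclate at 1 uM final, and incubated 16 hr at 37 C. Viability was measured as ATP content by CellTiter-Glo luminescence.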

[5] = molecular target: Nuclear receptor ROR-gamma (Homo sapiens) (UniProt P51449); assay: qHTS assay to identify small molecule antagonists of the retinoid-related orphan receptor gamma (ROR-gamma) signaling pathway (AID 1159521; note: nearly all actives have a fitted effect of over 50% in size; note: potency is the fitted concentration of half-maximal effect)
Procedure, shortened: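 RORγ antagonism is scored from reduced reporter luminescence in Tet-on CHO cells. Induction used 1 uM final doxycycline hyclate for 16 h at 37 C, following a 2 h compound exposure.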

[6] = qHTS assay to identify small molecule agonists of the AP-1 signaling pathway - cell viability counter screen (AID 1159525; calls by dose curve; note: nearly all actives have a fitted effect of over 55% in size; note: potency is the fitted concentration of half-maximal effect)
Procedure, shortened: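 AP-1-bla ME-180 cells in Opti-MEM with 0.5% dialyzed FBS, compound exposure 5 h at 37 C in 15-point titration. Viability read in the same wells as ATP content by CellTiter-Glo luminescence, normalised to tetra-n-octylammonium bromide and DMSO controls.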

[7] = qHTS assay to identify small molecule agonists of the AP-1 signaling pathway (AID 1159526; calls by dose curve; note: potency is the fitted concentration of half-maximal effect)
[8] = molecular target: Retinoic acid receptor RXR-alpha (Homo sapiens) (UniProt P19793); assay: qHTS assay to identify small molecule agonists of the RXR signaling pathway (AID 1159527; calls by dose curve; note: nearly all actives have a fitted effect of over 35% in size)
Chain of Retinoic acid receptor RXR-alpha (Homo sapiens) (P19793 whole entry, looked up): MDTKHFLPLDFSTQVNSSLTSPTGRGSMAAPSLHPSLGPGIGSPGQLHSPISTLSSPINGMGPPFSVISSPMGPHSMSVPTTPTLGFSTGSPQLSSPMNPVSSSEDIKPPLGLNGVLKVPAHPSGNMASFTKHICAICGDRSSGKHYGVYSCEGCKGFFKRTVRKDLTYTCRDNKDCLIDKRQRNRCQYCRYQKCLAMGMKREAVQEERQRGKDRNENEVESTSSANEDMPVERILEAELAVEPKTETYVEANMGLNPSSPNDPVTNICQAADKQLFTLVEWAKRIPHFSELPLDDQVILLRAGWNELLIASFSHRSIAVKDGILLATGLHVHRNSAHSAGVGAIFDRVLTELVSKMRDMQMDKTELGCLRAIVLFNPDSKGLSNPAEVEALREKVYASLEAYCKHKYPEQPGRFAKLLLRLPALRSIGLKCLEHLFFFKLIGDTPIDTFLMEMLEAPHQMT
Procedure, shortened: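 qHTS of the Tox21 10K library in GeneBLAzer RXR-alpha HEK 293T cells carrying a beta-lactamase reporter […]; 16 hr treatment, 9-cis retinoic acid as agonist control, FRET read-out.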

[9] = qHTS assay to identify small molecule agonists of the RXR signaling pathway - cell viability counter screen (AID 1159529); note: nearly all actives have a fitted effect of over 50% in size; note: potency is the fitted concentration of half-maximal effect
Procedure, shortened: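 Cell viability is measured by CellTiter-Glo luminescence, 30 min at room temperature, in wells already read for beta-lactamase. Engineered HEK 293T cells (RXR-alpha-UAS-bla) are dosed 16 hr at 37 C. Tetraoctyl ammonium bromide serves as positive control.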

[10] = qHTS assay to identify small molecule antagonists of the retinoid acid receptor (RAR) signaling pathway - cell viability counter screen (AID 1159551); note: nearly all actives have a fitted effect of over 35% in size
Procedure, shortened: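 C3RL4 cells were seeded overnight at 37 C, then treated with compounds plus 1 uM (final) retinol for 6 h at 37 C. Viability was read as ATP by CellTiter-Glo luminescence after 30 min at room temperature.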

[11] = qHTS assay to identify small molecule antagonists of the retinoic acid receptor (RAR) signaling pathway (AID 1159552; note: nearly all actives have a fitted effect of over 50% in size)
Procedure, shortened: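 Quantitative HTS in C3RL4 RARE-luciferase reporter cells. Compounds were added with 1 uM (final) retinol; luminescence was read after 6 hr.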

[12] = qHTS assay to identify small molecule agonists of the retinoic acid receptor (RAR) signaling pathway (AID 1159553); details: C3RL4 RARE luciferase reporter, agonist, 6 h; activation: at 73.3 µM (top of the series) unless noted
Procedure, shortened: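 C3RL4 cells carrying a RARE luciferase reporter were plated overnight at 37 C, then exposed to compounds in DMSO for 6 hr at 37 C and 5% CO2. Luminescence was read 30 min after luciferase reagent addition at room temperature.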

[13] = qHTS assay to identify small molecule antagonists of the estrogen related receptor (ERR) signaling pathway from Tox21 library - cell viability counter screen (AID 1224834); note: nearly all actives have a fitted effect of over 30% in size; note: potency is the fitted concentration of half-maximal effect
Procedure, shortened: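 ERR reporter cells were plated 6 h before compound addition, then exposed to test compounds in DMSO for 17.5 h at 37 C. Viability was read as CellTiter-Fluor fluorescence after a 30-minute incubation at 37 C.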

[14] = molecular target: Luciferin 4-monooxygenase (Photinus pyralis) (UniProt P08659); assay: qHTS assay to identify small molecule inhibitors of firefly luciferase (AID 1224835); note: nearly all actives have a fitted effect of over 25% in size; note: potency is the fitted concentration of half-maximal effect
Chain of Luciferin 4-monooxygenase (Photinus pyralis) (P08659 whole entry, looked up): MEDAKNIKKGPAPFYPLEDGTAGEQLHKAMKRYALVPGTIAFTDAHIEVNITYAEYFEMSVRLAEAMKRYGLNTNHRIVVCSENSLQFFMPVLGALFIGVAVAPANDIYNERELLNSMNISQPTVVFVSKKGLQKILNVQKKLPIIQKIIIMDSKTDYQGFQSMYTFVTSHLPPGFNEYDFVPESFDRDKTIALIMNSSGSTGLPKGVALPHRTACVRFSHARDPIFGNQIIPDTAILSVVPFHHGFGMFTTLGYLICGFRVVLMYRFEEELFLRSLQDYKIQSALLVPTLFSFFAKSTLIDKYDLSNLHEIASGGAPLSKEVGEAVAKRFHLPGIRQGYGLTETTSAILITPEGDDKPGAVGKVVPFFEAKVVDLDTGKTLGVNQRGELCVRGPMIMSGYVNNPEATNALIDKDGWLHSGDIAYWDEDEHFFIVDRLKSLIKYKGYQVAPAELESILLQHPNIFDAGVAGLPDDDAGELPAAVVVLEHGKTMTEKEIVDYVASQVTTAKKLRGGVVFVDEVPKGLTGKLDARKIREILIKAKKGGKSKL
Procedure, shortened: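 Biochemical qHTS: compounds run as interplate titrations against purified firefly enzyme, with D-luciferin and ATP each at its KM concentration. Light output recorded by CCD imaging.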

[15] = qHTS assay to identify small molecule agonists of the constitutive androstane receptor (CAR) signaling pathway - cell viability counter screen (AID 1224836); note: nearly all actives have a fitted effect of over 45% in size
Procedure, shortened: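 Counter screen multiplexed with the CAR reporter readout: HepG2 cells co-transfected with hCAR and the CYP2B6-2.2kb construct receive a 15-concentration compound series and 0.75 uM PK11195 (final), then CellTiter-Fluor fluorescence is read after 23 h.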

[16] = qHTS assay to identify small molecule antagonists of the constitutive androstane receptor (CAR) signaling pathway - cell viability counter screen (AID 1224837); note: nearly all actives have a fitted effect of over 45% in size
Procedure, shortened: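 HepG2 cells stably expressing hCAR and a CYP2B6-2.2kb reporter were plated and pre-incubated 4 hr at 37 C/5% CO2, then given compounds at 15 concentrations plus 50 nM CITCO (final). After 23 hr, viability was read by CellTiter-Fluor fluorescence.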

[17] = qHTS assay to identify small molecule agonists of the endoplasmic reticulum stress response signaling pathway (AID 1159516; active = well fitted activation curve with a large enough effect in the signal ratio in the repeat runs, not every such curve was filed as active; the % refers to the signal ratio)
Procedure, shortened: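 CellSensor ESRE-bla HeLa cells, carrying a beta-lactamase reporter driven by the ER stress response element, were plated overnight and exposed to compounds for 5 hr at 37 C. Reporter activity was read as FRET substrate fluorescence after 2 hr at room temperature.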

[18] = qHTS assay to identify small molecule antagonists of the estrogen related receptor (ERR) signaling pathway - cell viability counter screen (AID 1224818);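 note: viability measured after 17.5 h of compound exposure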
Procedure, shortened: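 ERR reporter cells plated 6 h at 37 C/5% CO2, then compounds in DMSO pin-transferred and incubated 17.5 h at 37 C. Viability read as CellTiter-Fluor fluorescence after 30 min at 37 C.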

[19] = qHTS assay to identify small molecule antagonists of the estrogen related receptor signaling pathway with the pleiotropic PPARgamma coactivator (PGC) cell viability counter screen (AID 1224822)
Procedure, shortened: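 PGC/ERR cells were seeded at 2,000 cells/well, rested 6 h at 37 C/5% CO2, then given compounds in DMSO by pin tool and incubated 17.5 h at 37 C. Viability came from CellTiter-Fluor fluorescence after 30 min.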

Compound | outcome [1] | outcome [2] | outcome [3] | Potency [4] | Potency [5] | Potency [6] | Potency [7] | Potency [8] | Potency [9] | outcome [10] | Potency [11] | Potency [12] | Potency [13] | Potency [14] | Potency [15] | Potency [16] | outcome [17] | outcome [18] | outcome [19]
Cc1ccccc1O | inactive | inactive | inactive | inactive | inactive | inactive | inactive | inactive | inactive | inactive | inactive | inactive | inactive | inactive | inactive | inactive |  |  | 
CCC[N+](=O)[O-] | inactive | inactive | inactive | inactive | 4.25 µM (active) and inactive | 15.2 µM (active) and inactive | inactive | inactive | 30.3 µM (active) and inactive | inactive |  |  | 26.8 µM (active) and inactive | 34.9 µM (active) and inactive |  |  | inactive |  | 
C[C@]12CC[C@H]3[C@@H](CC[C@@]45O[C@@H]4C(O)=C(C#N)C[C@]35C)[C@@H]1CC[C@@H]2O | inactive | inactive | inactive | inactive | 48.6 µM (active) | inactive | inactive |  | inactive | inactive |  |  | inactive | inactive |  | inactive |  |  | 
[O-][Cl+2]([O-])O | inactive | inactive | inactive | inactive |  | inactive | inactive | inactive | inactive | inactive | inactive |  | inactive | inactive | inactive | inactive |  |  | 
Cn1cc(-c2ccccc2)c(=O)c(-c2cccc(C(F)(F)F)c2)c1 | inactive | inactive | inactive | inactive | inactive | inactive | inactive | inactive | inactive |  | inactive | inactive |  | inactive | inactive | inactive |  |  | 
CCCCCOC(=O)c1ccccc1C(=O)OCCCCC | inactive | inactive | inactive | inactive | inactive | inactive |  | inactive | inactive | inactive |  |  | inactive | inactive | inactive | inactive | inactive |  | 
CCCCOC(=O)c1ccccc1C(=O)OCCCC | inactive | inactive | inactive | inactive | inactive | inactive |  | inactive | inactive | inactive | inactive |  | inactive | inactive |  | inactive | inactive |  | 
O=NN1CCCCCCC1 | inactive | inactive | inactive | inactive |  | inactive | inactive | inactive | inactive |  | inactive | inactive | inactive | inactive | inactive | inactive |  |  | 
Cc1cc(Cl)ccc1O | inactive | inactive | inactive | inactive | inactive | inactive | inactive | inactive | inactive | inactive | inactive | inactive | inactive | inactive | inactive | inactive |  |  | 
O=NN1CCCC1 | inactive | inactive | inactive | inactive | 10.1 µM (active) and inactive | inactive | inactive | inactive | inactive | inactive | inactive | inactive | 45.3 µM (active) and inactive | 83.4 µM (active) and inactive |  |  |  |  | 
CC(NC(C)(C)C)C(=O)c1cccc(Cl)c1 (stereo not drawn) | inactive | inactive | inactive | inactive | inactive | inactive | 36.8 µM (active) | inactive | inactive | inactive |  |  | inactive | inactive | inactive | inactive | inactive | inactive | inactive
NCCc1ccc(O)cc1 | inactive | inactive | inactive | inactive | inactive | inactive | inactive |  | 48.6 µM (active) and inactive |  | inactive |  | inactive | inactive | inactive | inactive | inactive | inactive | inactive
O=S(=O)(c1ccc(Cl)cc1)c1cc(Cl)c(Cl)cc1Cl | inactive | inactive | inactive | inactive |  | inactive |  |  | inactive |  |  |  | inactive | inactive | inactive | inactive | inactive |  | 
Cc1cccc([N+](=O)[O-])c1 | inactive | inactive | inactive | inactive |  | inactive | inactive |  | inactive | inactive |  | inactive | inactive | inactive |  | inactive | inactive |  | 
CN=C=S | inactive | inactive | inactive | inactive |  | inactive | inactive | inactive | inactive | inactive | inactive | inactive | inactive | inactive | inactive | inactive |  |  | 
O=c1ccc(=O)[nH][nH]1 | inactive | inactive | inactive | inactive | inactive | inactive | inactive | inactive | inactive |  |  |  | inactive | inactive | inactive | inactive | inactive |  | 
c1ccc(OP(Oc2ccccc2)Oc2ccccc2)cc1 | inactive | inactive | inactive | inactive | inactive | inactive | inactive | inactive | inactive | inactive |  |  | inactive | inactive | inactive | inactive | inactive |  | 
O=C(O)c1ccccn1 | inactive | inactive | inactive | inactive | inactive | inactive | inactive | inactive | inactive |  |  |  | inactive | inactive | inactive | inactive | inactive |  | 
O=C(NC(=O)c1c(F)cccc1F)Nc1cc(Cl)c(OC(F)(F)C(F)C(F)(F)F)cc1Cl (stereo not drawn) | inactive | inactive | inactive | inactive | inactive |  |  | inactive | inactive | inactive | inactive |  | inactive | inactive |  | inactive |  |  | 

From PubChem BioAssay (Tox21)
